# Reference: PubChem BioAssay (Tox21)
# Where “and” joins values, the source holds several entries; their conditions need not be identical. Equal values may be shown once. Records with an inconclusive call do not appear. A call without a number means that no potency is given here. Some compounds were tested as several samples or in several runs, with calls that do not always agree. Calls of active or inactive are those of the source. The call rests on the fitted dose curve; in most records, active means well fitted curve in the direction sought with a large enough effect in the repeat runs; inconclusive means weak or mixed curves; inactive means no such curve, though single readings can be large; an effect the other way counts as inactive or inconclusive.
# Assays:
# [1] = qHTS RealTime-Glo MT Cell Viability Assay in HepG2 cells - 40 hour (AID 1224870); further: nearly all actives have a fitted effect of over 50% in size
# Method in brief: (§1)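 HepG2 cells (600/well) mixed with RealTime-Glo MT reagent, settled 5 h at 37 C/5% CO2 before compound addition. Nonlytic NanoLuc luminescence from viable-cell prosubstrate reduction read repeatedly during 40 h treatment at 37 C.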
# [2] = A CellTox Green Cytotoxicity Assay to monitor cytotoxicity in HEK293 cells - 40 hour (AID 1224871); further: nearly all actives have a fitted effect of over 45% in size; further: potency means the concentration at half of the fitted maximal effect
# Method in brief: (§2)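 Fluorescence from a DNA-binding dye excluded by viable cells was measured repeatedly in the same HEK293 wells (600 cells/well) during continuous compound exposure at 37 C. Each assay gives one read point: 0, 8, 16, 24, 32 or 40 h.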
# [3] = qHTS RealTime-Glo MT Cell Viability Assay in HEK293 cells - 16 hour (AID 1224872); further: nearly all actives have a fitted effect of over 50% in size; further: potency means the concentration at half of the fitted maximal effect
# Method in brief: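 Homogeneous bioluminescent viability format in HEK293 cells (600 cells/well). Following 5 h at 37 C/5% CO2, 23 nL compound was pintooled; the signal was measured repeatedly during 40 h incubation.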
# [4] = qHTS RealTime-Glo MT Cell Viability Assay in HepG2 cells - 8 hour (AID 1224873); further: nearly all actives have a fitted effect of over 55% in size
# Method in brief: as §1
# [5] = qHTS RealTime-Glo MT Cell Viability Assay in HEK293 cells - 40 hour (AID 1224874); conditions: RealTime-Glo luminescence; max response: stronger effect = lower value; further: nearly all actives have a fitted effect of over 50% in size; further: potency means the concentration at half of the fitted maximal effect
# Method in brief: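 Luminescence, which tracks viable cell number through reduction of the prosubstrate to a NanoLuc substrate, was read over continuous 37 C culture. Cells (600/well) were premixed with reagent and rested 5 h before 23 nL of compound in DMSO was pinned.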
# [6] = A CellTox Green Cytotoxicity Assay to monitor cytotoxicity in HEK293 cells - 24 hour (AID 1224875); further: nearly all actives have a fitted effect of over 45% in size; further: potency means the concentration at half of the fitted maximal effect
# Method in brief: as §2
# [7] = A CellTox Green Cytotoxicity Assay to monitor cytotoxicity in HepG2 cells - 16 hour (AID 1224876); further: nearly all actives have a fitted effect of over 45% in size; further: potency means the concentration at half of the fitted maximal effect
# Method in brief: (§3)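 Real-time cytotoxicity: fluorescence of a cell-impermeant cyanine dye binding DNA of dead HepG2 cells, measured repeatedly (0–40 h) during compound exposure at 37 C. Cells seeded 600/well with reagent, dosed after 5 h.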
# [8] = qHTS RealTime-Glo MT Cell Viability Assay in HepG2 cells - 32 hour (AID 1224877); further: nearly all actives have a fitted effect of over 55% in size
# Method in brief: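 Cell number in HepG2 cultures estimated from NanoLuc luminescence generated by metabolic reduction of a prosubstrate by living cells. The homogeneous, nonlytic format allowed repeated reads at 0, 8, 16, 24, 32 and 40 h of compound exposure.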
# [9] = A CellTox Green Cytotoxicity Assay to monitor cytotoxicity in HepG2 cells - 24 hour (AID 1224878); further: nearly all actives have a fitted effect of over 45% in size; further: potency means the concentration at half of the fitted maximal effect
# Method in brief: as §3
# [10] = A CellTox Green Cytotoxicity Assay to monitor cytotoxicity in HepG2 cells - 40 hour (AID 1224879); further: nearly all actives have a fitted effect of over 40% in size; further: potency means the concentration at half of the fitted maximal effect
# Method in brief: as §3
SMILES,Potency [1],Potency [2],Potency [3],Potency [4],max response [5],Potency [6],Potency [7],Potency [8],Potency [9],Potency [10],Potency [5]
OCC(O)CO,inactive,inactive,inactive,inactive,-4.06% (inactive) and 6% (inactive),inactive,inactive,inactive,inactive,inactive,–
Nc1ccc(-c2ccccc2)cc1,inactive,inactive,10 µM (active) and inactive,inactive,-19.4% (inactive),inactive,inactive,–,inactive,inactive,10 µM (active)
O=[N+]([O-])c1cccc2ccccc12,inactive,inactive,inactive,inactive,3.63% (inactive) and 7.21% (inactive),inactive,inactive,inactive,inactive,inactive,–
C[C@]12CCC(=O)C(O)=C1CC[C@@H]1[C@@H]2CC[C@]2(C)C(=O)CC[C@@H]12,inactive,inactive,inactive,inactive,-15.6% (inactive),inactive,inactive,inactive,inactive,inactive,–
CCOC(=S)S,inactive,inactive,inactive,inactive,6.71% (inactive) and 5.31% (inactive),inactive,inactive,inactive,inactive,inactive,–
CCCCC(CC)COC(=O)c1ccc(C(=O)OCC(CC)CCCC)c(C(=O)OCC(CC)CCCC)c1 (stereo not drawn),inactive,inactive,inactive,inactive,0.196% (inactive) and 3.66% (inactive),inactive,inactive,inactive,inactive,inactive,–
C=CC(=O)OCCO,inactive,inactive,inactive,inactive,4.73% (inactive) and 14.7% (inactive),inactive,inactive,inactive,inactive,inactive,–
Cc1ccccc1[N+](=O)[O-],inactive,inactive,inactive,inactive,1.02% (inactive) and 16.9% (inactive),inactive,inactive,inactive,inactive,inactive,–
CN(C)C(=O)Nc1ccc(Cl)cc1,inactive,inactive,inactive,inactive,-3.64% (inactive) and -10.5% (inactive),inactive,inactive,inactive,inactive,inactive,–
Oc1cc(Cl)c(Cl)cc1Cl,inactive,inactive,inactive,inactive,-18.2% (inactive) and -12.4% (inactive),inactive,inactive,inactive,inactive,inactive,–
Nn1cnnc1,inactive,inactive,inactive,inactive,-2.23% (inactive) and 1.89% (inactive),inactive,inactive,inactive,inactive,inactive,–
NC(=S)Nc1ccccc1,inactive,49.8 µM (active) and inactive,inactive,inactive,-2.05% (inactive),–,49.8 µM (active) and inactive,inactive,49.8 µM (active) and inactive,55.9 µM (active) and inactive,4.98 µM (active)
O=c1oc2ccccc2c(O)c1C(CC(O)c1ccc(-c2ccc(Br)cc2)cc1)c1ccccc1 (stereo not drawn),inactive,inactive,inactive,inactive,-3.76% (inactive) and 7.1% (inactive),inactive,inactive,inactive,inactive,inactive,–
Nc1ccc(Cl)c(Cl)c1,inactive,inactive,inactive,inactive,0.648% (inactive),inactive,inactive,inactive,inactive,inactive,–
C1=Cc2cccc3cccc1c23,inactive,49 µM (active),inactive,inactive,-3.56% (inactive) and 0.553% (inactive),49 µM (active),inactive,inactive,inactive,inactive,–
CNC(=O)Oc1cccc2c1OC(C)(C)O2,inactive,inactive,inactive,inactive,-0.755% (inactive) and 5.29% (inactive),inactive,inactive,inactive,inactive,inactive,–
CCOc1cc(C=O)ccc1O,inactive,inactive,inactive,inactive,4.96% (inactive) and 4.75% (inactive),inactive,inactive,inactive,inactive,inactive,–
CCCCOCCOP(=O)(OCCOCCCC)OCCOCCCC,inactive,inactive,inactive,inactive,-16.9% (inactive),inactive,inactive,inactive,–,–,–
CCOCN(C(=O)CCl)c1c(C)cccc1CC,inactive,inactive,inactive,inactive,-23.6% (inactive) and -0.0681% (inactive),inactive,inactive,inactive,inactive,inactive,–
CC(C)(c1cc(Cl)c(O)c(Cl)c1)c1cc(Cl)c(O)c(Cl)c1,inactive,inactive,inactive,inactive,-12.2% (inactive) and -31.9% (inactive),inactive,inactive,inactive,inactive,inactive,–

SMILES,Potency [1],Potency [2],Potency [3],Potency [4],max response [5],Potency [6],Potency [7],Potency [8],Potency [9],Potency [10],Potency [5]
O=C(CCl)c1ccccc1,inactive,inactive and 54.9 µM (active),inactive and 49 µM (active),inactive,-7.31% (inactive),inactive,inactive,–,inactive,inactive,43.6 µM (active)
CC(C)NC(C)C,inactive,inactive,inactive,inactive,17.8% (inactive) and 3.33% (inactive),inactive,inactive,inactive,inactive,inactive,–
Cc1cc(Cl)ccc1OCCCC(=O)O,inactive,inactive,inactive,inactive,5.09% (inactive) and 8.04% (inactive),inactive,inactive,inactive,inactive,inactive,–
CCCCCCCCC(=O)NCc1ccc(O)c(OC)c1,inactive,inactive,inactive,inactive,8.1% (inactive) and -1.04% (inactive),inactive,inactive,inactive,inactive,inactive,–
N[C@@H](Cc1ccc(N(CCCl)CCCl)cc1)C(=O)O,inactive,inactive,inactive,inactive,–,inactive,inactive,–,–,–,4.69 µM (active)
c1cc(OCC2CO2)ccc1Cc1ccc(OCC2CO2)cc1 (stereo not drawn),inactive,inactive,inactive,inactive,-28.4% (inactive),inactive,inactive,inactive,inactive,inactive,–
CCCCCCCCOC(=O)c1ccccc1C(=O)OCCCCCCCC,inactive,inactive,inactive,inactive,2.33% (inactive) and -2.33% (inactive),inactive,inactive,inactive,inactive,inactive,–
Clc1nc(Cl)nc(Cl)n1,inactive,inactive,inactive,inactive,10.8% (inactive) and -11.8% (inactive),inactive,inactive,inactive,inactive,inactive,–
Nc1ccncc1,inactive,inactive,inactive,inactive,2.45% (inactive) and 3.84% (inactive),inactive,inactive,inactive,inactive,inactive,–
COP(=S)(OC)Oc1cc(Cl)c(Cl)cc1Cl,inactive,inactive,inactive,inactive,-10.5% (inactive) and -1.54% (inactive),inactive,inactive,inactive,inactive,inactive,–
CCCCNC(=O)n1c(NC(=O)OC)nc2ccccc21,inactive,inactive,inactive,inactive,–,inactive,inactive,inactive,inactive,7.72 µM (active) and 11 µM (active),6.88 µM (active)
C[C@]12CCC(=O)C[C@@H]1CC[C@@H]1[C@@H]2CC[C@]2(C)[C@@H](O)CC[C@@H]12,inactive,43.1 µM (active) and inactive,21.6 µM (active),inactive,–,inactive,inactive,inactive,inactive,–,21.6 µM (active)
N#CC(Br)Br,inactive,inactive,inactive,inactive,-17% (inactive) and 1.39% (inactive),inactive,inactive,inactive,inactive,inactive,–
CCc1cccc(CC)c1N(COC)C(=O)CCl,inactive,inactive,inactive,inactive,-25.5% (inactive),inactive,inactive,inactive,inactive,inactive,–
CNC(=O)N(C)c1nnc(C(C)(C)C)s1,inactive,inactive,inactive,inactive,-13.1% (inactive) and 0.0487% (inactive),inactive,inactive,inactive,inactive,inactive,–
COP(=O)(OC)OC,inactive,inactive,inactive,inactive,4.65% (inactive),inactive,inactive,inactive,inactive,19.7 µM (active) and inactive,–
S=C1NCCN1,inactive,inactive,inactive,inactive,5.45% (inactive) and 5.82% (inactive),inactive,inactive,inactive,inactive,inactive,–
CCCCC(CC)COC(=O)Cl (stereo not drawn),inactive,inactive,inactive,inactive,2.04% (inactive),inactive,inactive,inactive,inactive,inactive,–
NNC(=S)NN,inactive,inactive,inactive,inactive,7.14% (inactive) and 10.3% (inactive),inactive,inactive,–,inactive,inactive,–
Nc1cccnc1,inactive,inactive,inactive,inactive,2.11% (inactive) and -8.29% (inactive),inactive,inactive,inactive,inactive,inactive,–
